# ATXN2 expr inh = reduces ATXN2 reporter expression in HEK-293 cells | HEK-293 ATXN2-luciferase reporter, luminescence, 24 h | Potency, µM (series often up to 57 µM), usual class: inhibitors | hit rate 0.72% among 360,000 | AID 1745845; further: nearly all actives have a fitted effect of over 55% in size
#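 ATXN2-luciferase reporter cells (luciferase flanked by upstream and downstream ATXN2 gene portions) were treated 24 h at 37 °C with compounds at up to 57 uM. SteadyGlo luminescence gave expression; GF-AFC fluorescence gave viability.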
# ATXN viability = reduces viability in counter-screen for ATXN expression inhibitors | S2 cells (HEK-293 line with an ATXN2-luciferase reporter) viability, CellTiter-Fluor protease fluorescence, 24 h | Potency, µM (top dose mostly 56.7 µM), actives largely listed as cytotoxic | hit rate 0.49% among 400,000 | AID 651635; further: nearly all actives have a fitted effect of over 40% in size
# IL1B secr inh = inflammasome signaling inhibition, IL-1 beta readout; THP-1 LPS/ATP IL-1B secretion, AlphaLISA, 16 h; active compounds read low; hit rate 4.7% among 360,000; AID 743279; activity change, % at 57.5 µM; in the data active means activity change below about -50%; inconclusive means mostly about -30% to -49%
#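 Secreted IL-1B measured by AlphaLISA bead assay after 16 h compound exposure of THP-1 cells; compounds (final up to 57.5 uM) added 1 h before LPS (250 ng/mL) and ATP (1.25 mM) stimulation; lower signal means less secretion.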
# DRD3 antagonist = antagonists of human D3 dopamine receptor | hit rate 2.5% among 360,000 | D3R cells, DiscoveRx beta-arrestin luminescence, antagonist mode; active compounds read low | P35462 | AID 652054 | max response, negative = inhibition, %; in the data active means max response below about -50%; inconclusive means no clear call, values can overlap the other calls
# Target sequence (P35462 whole entry, looked up): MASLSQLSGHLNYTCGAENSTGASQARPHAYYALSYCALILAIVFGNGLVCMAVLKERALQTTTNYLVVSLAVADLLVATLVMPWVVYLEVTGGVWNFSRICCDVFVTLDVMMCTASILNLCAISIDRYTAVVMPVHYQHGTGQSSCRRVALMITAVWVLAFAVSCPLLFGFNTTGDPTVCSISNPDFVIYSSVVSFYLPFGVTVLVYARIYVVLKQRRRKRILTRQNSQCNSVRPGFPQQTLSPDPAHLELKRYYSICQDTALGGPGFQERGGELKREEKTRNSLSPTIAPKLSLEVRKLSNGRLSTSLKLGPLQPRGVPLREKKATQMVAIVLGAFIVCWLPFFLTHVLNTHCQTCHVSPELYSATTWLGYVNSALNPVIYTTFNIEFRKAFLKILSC
#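 Cells expressing the human receptor were seeded at 1500 cells/well, incubated overnight at 37 degrees C in 5% CO2, then exposed to library compounds with dopamine controls for 90 minutes at 37 degrees C before luminescent detection.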
# DRD3 agonist = activates the human D3 dopamine receptor | AID 652048 | max activation, % | hit rate 0.58% among 410,000 | D3R DiscoveRx beta-arrestin cells, luminescence, 90 min; in the data active means max activation above about 30%
#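 Cells at 1500/well, incubated overnight, then treated with pinned compounds (dopamine as control) for 90 min at 37 degrees C. DiscoveRx reagent added for 30 - 60 minutes at room temperature; luminescence read.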
# a7 integrin act = activators of alpha7 integrin expression for muscular dystrophy | Potency, µM (doses to about 38.3 µM), usual class: activators | hit rate 0.064% among 350,000 | alpha7betagal myoblasts, beta-gal FDG fluorescence, 48 h | AID 624291; further: nearly all actives have a fitted effect of over 60% in size
#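 alpha7betagal+/- myoblasts (passage 13, 250/well) treated 48 h at 37C with compounds at 1:260 dilution of DMSO stock. Lysed, then beta-galactosidase activity read as FDG fluorescence (ex 480/em 540) after 30 min, with pre-read for autofluorescence.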
# A number is an active result; . = inactive; ? = inconclusive; / = no result shown; ! = not active in a repeat; [ ] = another dose, or the depositor's remark. Rows were chosen to be rich in hits. Some 7% of all compounds tested hit in one or more screens of this group. Unless noted, the call rests on the fitted dose curve; in most records, active means well fitted curve in the direction sought with a large enough effect; inconclusive means small, poorly fitted or top-dose-only effect, or another doubt; inactive means no such curve, though single readings can be large; an effect the other way counts as inactive or inconclusive.
SMILES,ATXN2 expr inh,ATXN viability,IL1B secr inh,DRD3 antagonist,DRD3 agonist,a7 integrin act
C=CCN=c1scc(-c2ccc3c(c2)NC(=O)CO3)n1/N=C(\C)c1ccccn1,?,.,-64,-53,.,.
CN(C)c1ccc(N=Nc2ccc(C(=O)O)cc2)cc1,.,?,.,?,.,.
CC(OC(=O)CNC(=O)c1ccccc1)C(=O)Nc1ccc(S(=O)(=O)N2CCOCC2)cc1 (centres undefined),.,.,.,.,.,.
CCOc1ccc(CCNC(=O)C2CCCN(S(=O)(=O)N3CCOCC3)C2)cc1OCC (centres undefined),.,.,.,.,.,.
Cn1c(SCc2cccc(C#N)c2)nc2ccccc2c1=O,.,.,-50,.,.,.
COc1cc(C(=O)N/N=C/c2coc3ccc(Cl)cc3c2=O)ccc1O,.,.,.,.,.,?
COc1ccc(NC2=Nc3ccccc3CC2)cc1,.,.,.,-56,.,.
COc1ccc([C@H]2C[C@H](O)[C@@H](n3cc(-c4ccc(F)cc4)nn3)CN2Cc2cccs2)cc1,15.8µM,28.2µM,-61.5,.,.,.
OCC(O)C1OC(Nc2ccc(Br)cc2)C(O)C1O (centres undefined),.,.,.,.,.,.
CC(C)NCC(O)c1ccc(O)c(O)c1 (centres undefined),.,.,.,.,39!,/
CCC(=O)c1ccc2c(c1)N(CCCN1CCN(CCO)CC1)c1ccccc1S2,/,/,/,/,.,/
Cc1c(C(=O)N2CCOCC2)c(S(=O)(=O)Nc2cccc(Br)c2)c(C)n1C,.,.,?,.,.,?
Cc1ccc(S(=O)(=O)N2CCN(C(=O)c3nn(C(C)C)c(=O)c4ccccc34)CC2)cc1C,.,.,.,.,.,.
Cc1c(C(=O)NCc2ccccn2)oc2ccc(S(=O)(=O)N3CCOCC3)cc12,.,.,.,.,.,?
COc1ccc(Nc2nc(-c3c[nH]c4ccccc34)cs2)cc1,.,.,-78,.,.,.
COC(=O)c1c(NC(=S)NN2CCN(C)CC2)sc2c1CCC(C)C2 (centres undefined),?,?,-69,?,.,.
CC(=O)c1ccc(NC(=O)c2nc3ccccc3n(C)c2=O)cc1,/,/,/,/,.,/
CCOc1ccccc1NC(C)C(=O)NC(=O)NC1CCCCC1 (centres undefined),.,.,.,.,.,.
Cc1ccc(C(OCC(O)CNC(CO)C(O)c2ccc([N+](=O)[O-])cc2)c2ccccc2)cc1 (centres undefined),.,?,-84,?,.,.
CCOC(=O)C1CCN(Cc2ccc(Cl)c(Cl)c2)CC1,.,.,.,-85,.,.
CN(C)Cc1ccccc1Cc1ccccc1,.,.,.,.,.,.
C/C(CC(=O)Nc1ccc(Cl)c(C(F)(F)F)c1)=N\NC(=O)c1cnccn1,.,.,-72,.,.,4.5µM
O=c1c2nnn(-c3ccccc3)c2ncn1C/C=C/c1ccccc1,.,.,.,.,.,.
CCC(=O)NNc1nc2c(C)c(C)ccc2s1,.,.,.,.,.,.
O=C(N/N=C/c1sc(N2CCOCC2)nc1-c1ccccc1)c1ccc(O)cc1,.[11.3 µM],/,.,.,.,.
SMILES,ATXN2 expr inh,ATXN viability,IL1B secr inh,DRD3 antagonist,DRD3 agonist,a7 integrin act
CN1CCN(C(=O)c2cc(Cl)cc(Cl)c2NC(=O)c2ccco2)CC1,.,.,.,.,.,.
CCCCSc1nnc2[nH]c(=O)cc(N)n12,.,.,.,.,.,.
CN1CCN(C(=O)c2cccc3c(-c4ccc(F)c(F)c4)coc23)CC1,.,.,.,-100,.,/
COC(=O)C(Cc1ccccc1)NC(=O)C(CC(C)C)NC(=O)OC(C)(C)C (centres undefined),.,?,.,.,.,.
Cc1ccc(S(=O)(=O)CCC(=O)OCC(=O)c2cc(C)ccc2C)cc1,.,.,.,.,.,.
Cc1cc(C)cc(-n2ncc3c2CCCC3NC(=O)c2ccccc2)c1 (centres undefined),/,.,.,.,.,.
CC(C)(C)S(=O)N1Cc2cc(C(=O)NCc3ccc4c(c3)OCO4)nc(-c3cccc(-c4cc5ccccc5o4)c3)c2[C@@H]1CCO (some centres undefined),22.4µM,/,.,.,.,/
C/C(=N\N1CCN(c2ccc(Cl)cc2)CC1)c1cccs1,.,.,.,.,.,.
Cc1cnc(NC(=O)CCCc2nc3ccccc3s2)s1,2.51µM,?,.,.,.,.
C=CCn1c(=NC(=O)c2cccc(N3C(=O)CCC3=O)c2)sc2cccc(OC)c21,.,?,-99,.,.,.
CC1=C(C(=O)N2CCOCC2)CC(CC(=O)NC2CC2)C(=O)N1Cc1ccc(C(C)(C)C)cc1 (centres undefined),.,.,.,?,.,.
COc1cc(C(O)c2nc(-c3cc(F)cc(F)c3)cs2)ccc1F (centres undefined),.,?,.,.,.,/
CCC(C)(C)C1CCc2[nH]nc(C(=O)NC3CCCCC3)c2C1 (centres undefined),.,.,.,-62,.,.
O=C1Nc2ccc(Cl)cc2C(=O)C1(F)c1ccccc1 (centres undefined),.,.,?,.,37,.
CCCCCOc1ccc(/C=C/c2c([N+](=O)[O-])c(=O)n(C)c(=O)n2C)cc1,.,.,-86.5,.,.,.
Cc1ccc(OCC(=O)N/N=C\c2c(C)n(C)c3ccccc23)c([N+](=O)[O-])c1,.,.,?,.,.,.
CN(C)S(=O)(=O)c1cccc2c1C(=O)c1ccccc1C2=O,.,.,.,.,.,.
COc1cc2c(cc1OC)CN(C(=S)Nc1ccccc1Cl)CC2,.,.,-61,.,.,.
Cc1ccc(-c2nn(-c3ccccc3)cc2C(=O)Nc2ccc(C)c(S(=O)(=O)N3CCOCC3)c2)cc1,.,.,.,.,.,.
COC(=O)CCN1CCC(c2cc(-c3cccc(C(F)(F)F)c3)n[nH]2)CC1,.,.,.,.,.,?
O=C(N/N=C/c1ccc([N+](=O)[O-])o1)C(O)c1ccccc1 (centres undefined),?,?,.,.,.,.
COc1cc(OC)nc(C(NC(=O)C2CCN(Cc3ccc(N(C)C)cc3)CC2)c2ccc(F)cc2)n1 (centres undefined),.,.,.,?,.,/
C=CC[C@@H](Cc1ccc(F)cc1)C(=O)OC[C@H]1CCCN1C(=O)[C@@H](CC=C)CC(=O)N(CCO)Cc1ccccc1,?,/,-56.0,.,.,.
O=C(CCCCCn1c(=O)[nH]c2ccccc2c1=O)N1CCN(Cc2ccc3c(c2)OCO3)CC1,.,.,.,.,.,.
CS[C@H]1SC[C@@H]2C(=O)N(C)[C@H](C(C)C)C(=O)OC[C@H](NC(=O)c3cnc4ccccc4n3)C(=O)N[C@H](C)C(=O)N(C)[C@@H]1C(=O)N(C)[C@H](C(C)C)C(=O)OC[C@H](NC(=O)c1cnc3ccccc3n1)C(=O)N[C@H](C)C(=O)N2C,0.011µM,/,/,/,/,/
CCCNC(=O)NS(=O)(=O)c1cnccc1Sc1ccc(Cl)cc1,.,.,.,.,.,.
CN(CCC(=O)Nc1ccc(Br)cc1)Cc1ccccc1,.,.,-62,.,.,.
CCCCCCCCCCCCCCCC(O)C[N+](C)(C)CCO (centres undefined),.,?,-76,.,.,.

# Source: PubChem
